Inconclusive results are not listed. Unmarked numbers belong to inactive results. The source made the active and inactive calls. Calls come from the whole dose curve; as a rule, active = well fitted inhibition curve with a large enough effect in the repeat runs; inconclusive = weak or mixed curves; inactive = no such curve, though single readings can be large or run the other way.
Assay: qHTS assay to identify small molecule antagonists of the thyroid receptor (TR) signaling pathway (AID 743065); note: nearly all actives have a fitted effect of over 55% in size
Conditions: GH3.TRE-Luc, T3-stimulated luciferase inhibition, 23.5 h; series mostly up to 70.3 µM; activity, negative = inhibition: at the top concentration
From the text: U.S. Tox21 Program National Center for Advancing Translational Sciences [NCATS] NIH Chemical Genomics Center [NCGC] U.S. Environmental Protection Agency [EPA] National Institutes of Environmental Health Sciences [NIEHS] National Toxicology Program [NTP] U.S. Food and Drug Administration [FDA] Tox21 Assay Overview: Thyroid receptor (TR), a nuclear hormone receptor, plays an important role in development, proliferation, differentiation, metabolism, brain function, and cardiovascular system. […] To profile the Tox21 10K compound library in TR signaling, a cell-based GH3-TRE-Luc assay (GH3.TRE-Luc cell line, developed by the laboratory of Dr. Albertinka J. Murk, Wageningen University) was used to measure the inhibition of TR. GH3 (rat pituitary tumor) cells stably expressing a TR activity sensor consisting of two TR response elements and a luciferase reporter gene.
Tox21 Assay Protocol Summary: GH3.TRE-Luc cells were dispensed at 1500 cells/4 uL/well into 1536-well white solid bottom plates using a Multidrop Combi dispenser (Thermo Fisher Scientific Inc., Waltham, MA). After the assay plates were incubated at 37 C for 4 hours, 23 nL of library compound or DMSO controls was transferred to the assay plates by a pintool station (Kalypsys, San Diego, CA), followed by addition of 1 ul of T3 (1 nM, final concentration in the wells) to stimulate TR transactivation. The assay plates were incubated at 37 C for 23.5 h, and then 1 uL of CellTiter-Fluor reagent (Promega, Madision, WI) of measuring cytotoxicity was added to each well using a Bioraptr Flying Reagent Dispenser (FRD) workstation (Beckman Coulter, Indianapolis, IN, USA). The plates were incubated at 37 C and 5% CO2 for additional 30 min, and fluorescence intensity was measured by a ViewLux plate reader (PerkinElmer, Shelton, CT). For measuring luciferase reporter gene activity, 4 uL of ONE-Glo Luciferase Assay reagent (Promega) was added to each well using a Bioraptr FRD (Beckman Coulter), followed by 30 min incubation at room temperature. The luminescence intensity of plates was recorded by a ViewLux plate reader (PerkinElmer, Shelton, CT).
% is set by controls: 0 for no effect and ±100 for the full control effect.

Compound	activity, negative = inhibition	Potency
O=C(O)C(=O)Cc1ccccc1	1.51%	–
Cc1cccc(C)c1OCC(C)N (stereo not given)	-14.1%	–
C=C1CC/C=C(\C)CC[C@@H]2[C@@H]1CC2(C)C	5.83%	–
COc1cc(C(=S)N2CCOCC2)cc(OC)c1OC	1.31%	–
CCCCCCCC/C=C\CCCCCCCC(=O)OCCCC	-3.23% [at 32.5 µM]	–
CCOC(=O)c1ncn2c1CN(C)C(=O)c1cc(F)ccc1-2	-12.2%	–
CC(=O)c1ccc2c(c1)Cc1ccccc1-2	23.9%	–
CC(C)C(=O)OCCc1ccccc1	10.2%	–
C#CC(C)N(C)C(=O)Nc1ccc(Cl)cc1 (stereo not given)	-4.28%	–
C[C@@H](Oc1ccc(CNC(=O)c2cccnc2Oc2ccc3c(c2)OCO3)c(F)c1)C(=O)O	4.56%	–
CCNC(=O)C1CC(C)CCC1C(C)C (stereo not given)	22.1%	–
CCN1CCc2nc(N)oc2CC1	3.69%	–
CC(=C(CCOC(=O)C(C)C)SSC(CCOC(=O)C(C)C)=C(C)N(C=O)Cc1cnc(C)nc1N)N(C=O)Cc1cnc(C)nc1N	-7.9%	–
C=C(C)C(=O)OCCN(CC)CC	32%	–
CC(C)NCC(O)COc1cccc2[nH]ccc12 (stereo not given)	1.16%	–
OCCN(CCO)c1cccc(Cl)c1	-1.4%	–
CCCCOCCOC(=O)COc1nc(Cl)c(Cl)cc1Cl	-13.1%	–
COc1ccc(OC)c(Cl)c1	5.85%	–
CN1C(C)(C)CCCC1(C)C	4.16%	–
Cc1ccc2c(c1)OCC(=O)CO2	9.74%	–

Compound	activity, negative = inhibition	Potency
O=S(=O)(O)c1cc(O)c2ccc(Nc3ccccc3)cc2c1	17.4%	–
CC/C=C\CC1=C(C)CCC1=O	14%	–
C=CCCCCCCCCCCCC	-5.68%	–
CC(=O)/C=C/C1C(C)=CCC(C)C1(C)C (stereo not given)	-8.88%	–
O=C(NCCc1c[nH]c2ccccc12)c1cccnc1	0.0026%	–
CC(C)C[C@H](NC(=O)CNC(=O)[C@H](Cc1ccc(O)cc1)NC(=O)[C@H](CO)NC(=O)[C@H](Cc1c[nH]c2ccccc12)NC(=O)[C@H](Cc1cnc[nH]1)NC(=O)[C@@H]1CCC(=O)N1)C(=O)N[C@@H](CCCN=C(N)N)C(=O)N1CCC[C@H]1C(=O)NCC(N)=O (stereo in doubt)	-2.12%	–
COc1ccc(Br)c(C)c1	36.7% [at 95 µM]	–
O=C1c2ccccc2C(=O)C1c1ccccc1	-1.32% [at 32.5 µM]	–
COC(=O)CCc1ccc(OCC(O)CNC(C)C)cc1 (stereo not given)	-6.83%	–
CC(C)c1ccc2cc(C(C)C)ccc2c1	10.2%	–
CC(C)(C)c1cc(CCC(=O)NN)cc(C(C)(C)C)c1O	-16.8%	–
OCCCCC(O)CO (stereo not given)	2.4%	–
O=C(CCNNC(=O)c1ccncc1)NCc1ccccc1	0.0038%	–
O=C(O)CCSSCCC(=O)O	-1.56% [at 95 µM]	–
CC[C@H](C)C(=O)O[C@H]1C[C@H](O)C=C2C=C[C@H](C)[C@H](CC[C@@H](O)C[C@@H](O)CC(=O)O)[C@H]21	–	inactive
CC(C)N(c1ccccc1)C(C)C	14.7%	–
CC1(C)S[C@@H]2[C@H](N=CN3CCCCCC3)C(=O)N2[C@H]1C(=O)O	9.8%	–
O=C(OCc1ccccc1)C(=O)OCc1ccccc1	1.39%	–
C=COCCOCCOCCOC=C	13.8%	–
O=C1CCCC(=O)O1	8.88%	–
